Conditions in all cases: Compound concentration 20.0 uM
For assay [1], the target named is Tyrosine-protein kinase ABL1 (Homo sapiens) (UniProt P00519).
Assay [2] deals with Bromodomain-containing protein 4 (Homo sapiens) (UniProt O60885).
Assay [3] has as its target Cyclin-dependent kinase 2 (Homo sapiens) (UniProt P24941).
Assay [4] addresses Casein kinase I isoform delta (Homo sapiens) (UniProt P48730).
For assay [5], the target named is Glycogen synthase kinase-3 beta (Homo sapiens) (UniProt P49841).
Assay [6] addresses Mitogen-activated protein kinase 1 (Homo sapiens) (UniProt P28482).
In assay [7] the target is T1, Aurora kinase A (Homo sapiens) (UniProt O14965).
T1 sequence (whole entry): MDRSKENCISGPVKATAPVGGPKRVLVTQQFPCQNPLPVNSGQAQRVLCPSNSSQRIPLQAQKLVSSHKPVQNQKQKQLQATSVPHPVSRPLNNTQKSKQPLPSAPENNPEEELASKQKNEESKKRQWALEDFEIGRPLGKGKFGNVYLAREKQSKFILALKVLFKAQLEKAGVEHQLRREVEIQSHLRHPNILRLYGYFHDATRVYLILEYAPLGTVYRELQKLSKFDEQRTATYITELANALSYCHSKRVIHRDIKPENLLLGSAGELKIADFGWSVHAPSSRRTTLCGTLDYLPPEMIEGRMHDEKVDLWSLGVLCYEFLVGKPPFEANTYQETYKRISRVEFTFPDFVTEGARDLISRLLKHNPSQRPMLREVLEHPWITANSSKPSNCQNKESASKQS

Assay [8] addresses T2, Transcription intermediary factor 1-alpha (Homo sapiens) (UniProt O15164).
T2 sequence (whole entry): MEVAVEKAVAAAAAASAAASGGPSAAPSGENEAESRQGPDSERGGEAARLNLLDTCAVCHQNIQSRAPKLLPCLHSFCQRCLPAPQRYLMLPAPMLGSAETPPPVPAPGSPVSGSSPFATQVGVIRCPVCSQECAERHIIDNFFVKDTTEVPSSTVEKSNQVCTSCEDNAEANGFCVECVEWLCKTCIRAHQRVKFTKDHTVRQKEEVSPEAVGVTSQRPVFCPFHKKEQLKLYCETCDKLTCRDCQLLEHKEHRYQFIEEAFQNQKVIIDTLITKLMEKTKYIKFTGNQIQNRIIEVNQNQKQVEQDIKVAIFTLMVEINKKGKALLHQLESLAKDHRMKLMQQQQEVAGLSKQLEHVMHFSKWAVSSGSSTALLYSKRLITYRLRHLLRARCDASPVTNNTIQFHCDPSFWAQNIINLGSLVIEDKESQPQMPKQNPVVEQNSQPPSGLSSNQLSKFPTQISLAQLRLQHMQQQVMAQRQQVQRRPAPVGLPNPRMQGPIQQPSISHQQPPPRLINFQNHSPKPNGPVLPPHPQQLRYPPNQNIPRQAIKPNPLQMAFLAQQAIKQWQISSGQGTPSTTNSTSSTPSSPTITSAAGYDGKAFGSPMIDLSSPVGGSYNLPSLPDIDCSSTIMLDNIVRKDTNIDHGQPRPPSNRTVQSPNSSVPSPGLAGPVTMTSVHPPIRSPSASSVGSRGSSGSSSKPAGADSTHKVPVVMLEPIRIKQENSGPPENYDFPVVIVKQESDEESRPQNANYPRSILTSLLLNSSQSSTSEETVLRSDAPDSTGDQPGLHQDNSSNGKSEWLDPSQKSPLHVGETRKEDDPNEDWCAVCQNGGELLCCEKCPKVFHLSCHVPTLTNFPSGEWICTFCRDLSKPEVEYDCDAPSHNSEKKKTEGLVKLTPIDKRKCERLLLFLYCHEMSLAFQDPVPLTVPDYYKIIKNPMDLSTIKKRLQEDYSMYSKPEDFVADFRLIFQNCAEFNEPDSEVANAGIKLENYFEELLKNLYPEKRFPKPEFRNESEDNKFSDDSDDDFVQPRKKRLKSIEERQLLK

Sequence of Casein kinase I isoform delta (Homo sapiens) (P48730 whole entry, looked up, canonical isoform): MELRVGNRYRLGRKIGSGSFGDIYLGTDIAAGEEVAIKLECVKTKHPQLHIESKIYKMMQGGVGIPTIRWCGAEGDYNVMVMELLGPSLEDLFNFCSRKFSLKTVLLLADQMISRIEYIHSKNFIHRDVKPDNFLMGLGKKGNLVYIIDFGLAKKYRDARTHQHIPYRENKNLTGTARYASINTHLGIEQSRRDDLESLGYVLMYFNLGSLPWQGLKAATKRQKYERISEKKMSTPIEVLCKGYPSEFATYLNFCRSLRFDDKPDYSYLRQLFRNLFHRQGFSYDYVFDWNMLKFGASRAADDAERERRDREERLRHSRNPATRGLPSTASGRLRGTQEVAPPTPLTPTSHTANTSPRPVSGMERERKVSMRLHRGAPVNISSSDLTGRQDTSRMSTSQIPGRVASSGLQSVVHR
Sequence of Tyrosine-protein kinase ABL1 (Homo sapiens) (P00519 whole entry): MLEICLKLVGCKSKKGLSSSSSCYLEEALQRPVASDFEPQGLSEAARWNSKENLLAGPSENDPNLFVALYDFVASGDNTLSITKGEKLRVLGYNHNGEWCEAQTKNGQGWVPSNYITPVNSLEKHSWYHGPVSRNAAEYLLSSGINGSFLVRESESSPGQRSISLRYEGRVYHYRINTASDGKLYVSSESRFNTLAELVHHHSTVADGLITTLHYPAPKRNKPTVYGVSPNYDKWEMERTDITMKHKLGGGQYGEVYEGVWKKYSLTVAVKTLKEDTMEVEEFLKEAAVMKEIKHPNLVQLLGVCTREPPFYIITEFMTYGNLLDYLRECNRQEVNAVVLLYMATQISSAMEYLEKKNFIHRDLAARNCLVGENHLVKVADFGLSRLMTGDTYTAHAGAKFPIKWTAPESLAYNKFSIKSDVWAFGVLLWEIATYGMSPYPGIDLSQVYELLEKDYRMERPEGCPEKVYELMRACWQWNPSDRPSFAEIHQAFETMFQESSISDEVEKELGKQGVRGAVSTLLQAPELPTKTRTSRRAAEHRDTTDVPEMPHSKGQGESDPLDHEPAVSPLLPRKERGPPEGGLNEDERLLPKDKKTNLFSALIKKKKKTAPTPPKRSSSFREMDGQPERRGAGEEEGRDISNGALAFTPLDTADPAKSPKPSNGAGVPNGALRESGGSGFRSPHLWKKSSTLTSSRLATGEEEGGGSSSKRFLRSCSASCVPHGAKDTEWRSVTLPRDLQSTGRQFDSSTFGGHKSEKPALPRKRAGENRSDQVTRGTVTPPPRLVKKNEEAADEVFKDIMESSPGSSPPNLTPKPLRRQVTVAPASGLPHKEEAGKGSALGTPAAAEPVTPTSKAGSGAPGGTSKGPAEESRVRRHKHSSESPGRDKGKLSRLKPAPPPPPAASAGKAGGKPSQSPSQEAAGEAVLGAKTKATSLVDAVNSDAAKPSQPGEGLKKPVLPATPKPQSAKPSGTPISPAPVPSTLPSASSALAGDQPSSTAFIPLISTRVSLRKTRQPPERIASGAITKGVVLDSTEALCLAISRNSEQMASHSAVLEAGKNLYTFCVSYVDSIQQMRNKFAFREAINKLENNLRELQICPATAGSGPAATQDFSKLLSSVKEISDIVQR
Sequence of Mitogen-activated protein kinase 1 (Homo sapiens) (P28482 whole entry): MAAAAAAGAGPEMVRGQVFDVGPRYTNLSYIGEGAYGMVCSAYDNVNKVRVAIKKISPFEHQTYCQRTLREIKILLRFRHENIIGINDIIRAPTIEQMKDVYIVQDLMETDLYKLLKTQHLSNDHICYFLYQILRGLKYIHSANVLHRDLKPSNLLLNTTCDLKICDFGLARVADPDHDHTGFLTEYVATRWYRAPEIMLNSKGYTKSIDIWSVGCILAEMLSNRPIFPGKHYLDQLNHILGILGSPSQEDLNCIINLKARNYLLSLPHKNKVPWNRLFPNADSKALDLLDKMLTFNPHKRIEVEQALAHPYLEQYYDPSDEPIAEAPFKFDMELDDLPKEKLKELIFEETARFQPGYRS
Sequence of Glycogen synthase kinase-3 beta (Homo sapiens) (P49841 whole entry, looked up): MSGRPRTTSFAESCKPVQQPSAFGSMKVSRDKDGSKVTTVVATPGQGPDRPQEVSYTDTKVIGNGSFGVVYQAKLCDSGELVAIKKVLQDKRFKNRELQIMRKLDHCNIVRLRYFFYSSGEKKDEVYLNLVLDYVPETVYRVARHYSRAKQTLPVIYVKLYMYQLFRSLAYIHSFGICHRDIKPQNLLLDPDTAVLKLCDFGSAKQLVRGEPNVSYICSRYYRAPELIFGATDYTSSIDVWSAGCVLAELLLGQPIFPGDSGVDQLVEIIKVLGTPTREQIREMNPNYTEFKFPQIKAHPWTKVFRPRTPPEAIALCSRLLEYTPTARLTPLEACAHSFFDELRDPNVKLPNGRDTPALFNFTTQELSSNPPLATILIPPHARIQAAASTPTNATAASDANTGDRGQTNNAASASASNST

As to `CNc1cc(-c2cccc(Cl)c2Cl)nc(N)n1`, the ΔTm in assay [1] is 0.38 °C; in assay [2], -2.61 °C; in assay [3] it was 0.11 °C; in assay [4] it was -0.27 °C; in assay [5] it was -0.04 °C; in assay [6], 0.22 °C. The figures for the ΔTm in assay [7] and in assay [8] were -2.02 °C and 0.28 °C, respectively.

For the compound `CNC(=O)Cn1cc(-c2ccc3c(c2)[C@H](F)C[C@]32NC(=O)N(CC(=O)N(Cc3ccc(F)cc3)[C@@H](C)C(F)(F)F)C2=O)cn1`, the ΔTm in assay [1] was 0.95 °C; in assay [2], -4.22 °C; in assay [3] it was 1.31 °C; in assay [4] it was 0.73 °C; in assay [5] it was 1.28 °C; in assay [6], -6.46 °C. Moreover, the thermal shift (ΔTm) is -1.03 °C in assay [7] and -1.4 °C in assay [8].

Take `COc1cc2c(NC3CCN(CC4CCCCC4)CC3)nc(N3CCCN(C(C)C)CC3)nc2cc1OCCCN1CCCCC1`: the ΔTm in assay [1] is 0.33 °C; in assay [2], -0.97 °C; in assay [3], 0.51 °C; in assay [4], 0.17 °C; in assay [5] it was -0.33 °C; in assay [6], -0.16 °C. The ΔTm in assay [7] is -0.14 °C; in assay [8] it was -0.74 °C.

With `CS(=O)(=O)Nc1ccc2oc3c(OC(F)F)ccc(C(=O)Nc4c(Cl)cncc4Cl)c3c2c1`, the ΔTm in assay [1] was 0.6 °C; in assay [2], -1.02 °C; in assay [3], -0.16 °C; in assay [4], -1.11 °C; in assay [5], -0.39 °C; in assay [6] it was 0.24 °C. Also, the ΔTm in assay [7] is -1.56 °C; in assay [8], 0.09 °C.

With `Cc1nc(-c2cnn(C)c2-c2ccc(C(F)(F)F)cn2)c2c(N3CCC3)ncnn12`, the ΔTm in assay [1] was 0.74 °C; in assay [2], -3.11 °C; in assay [3], 0.08 °C; in assay [4], -0.17 °C; in assay [5], -0.34 °C; in assay [6], 0.1 °C. For the same compound, the values for the ΔTm in assay [7] and in assay [8] were -2.46 °C and 0.34 °C, respectively.

Regarding `NS(=O)(=O)OC[C@H]1C[C@@H](Nc2ccnc3cc(-c4cccc(SC(F)(F)F)c4)nn23)[C@H](O)[C@@H]1O`, the ΔTm in assay [1] was 1.49 °C; in assay [2], 1.04 °C; in assay [3], 0.04 °C; in assay [4], 0.4 °C; in assay [5], -1.24 °C; in assay [6] it was 0.75 °C. For the same compound, the ΔTm in assay [7] was -1.12 °C; in assay [8], 1.39 °C.

Take `O=C(O)Cc1ccc(Cc2cc(-c3cccc(Cl)c3)nc(C(F)(F)F)c2)cc1`: the ΔTm was 0.68 °C in assay [1]; -4.37 °C in assay [2]; 1.64 °C in assay [3]; -0.18 °C in assay [4]; -1.53 °C in assay [5]; 0.39 °C in assay [6]. The thermal shift (ΔTm) in assay [7] is -2.1 °C; in assay [8], -0.93 °C.

For `CNc1ncc2cc(-c3cc(NC(=O)NCCC(C)(C)C)c(F)cc3C)c(C)nc2n1`, the ΔTm is -2.79 °C in assay [2]; 0.45 °C in assay [3]; 0.25 °C in assay [4]; 1.15 °C in assay [5]; -2.34 °C in assay [6]; -0.92 °C in assay [7]. Moreover, the ΔTm in assay [8] was -0.11 °C.

On to `CC1=NN(c2ccc(C(=O)O)cc2)C(=O)/C1=C/c1ccc(-c2cc(C)c(C)cc2[N+](=O)[O-])o1`, for which the ΔTm was 3.73 °C in assay [1]; -0.48 °C in assay [2]; 0.29 °C in assay [3]; 0.15 °C in assay [4]; 0.03 °C in assay [5]; 0.41 °C in assay [6]. Also, the ΔTm in assay [7] was -0.94 °C; in assay [8], -1.19 °C.

For `COc1cc(Oc2ccnc3cc(OC)c(OC)cc23)ccc1NC(=O)NC(C)c1nccs1` (configuration not stated), the ΔTm was 9.54 °C in assay [1]; -3.36 °C in assay [2]; 0.28 °C in assay [4]; -1.46 °C in assay [5]; -9.78 °C in assay [6]; -0.11 °C in assay [7]. Further, the ΔTm in assay [8] was -0.38 °C.

Regarding `O=C1c2ccccc2C(=O)c2oc(-c3ccccc3)nc21`, the ΔTm in assay [1] was 0.27 °C; in assay [2] it was -2.65 °C; in assay [3], 0.44 °C; in assay [4], -0.2 °C; in assay [5], 0.18 °C; in assay [6] it was -0.09 °C. In addition, the ΔTm in assay [7] is -2.45 °C; in assay [8], 1.13 °C.

For the compound `Cc1ncc(Cl)cc1NCc1ccc(C(=O)N[C@@H](CC2CCCC2)C(=O)NC2CC2)s1`, the ΔTm is 2 °C in assay [1] (Protein concentration 2.0 uM); -3.44 °C in assay [2]; -0.15 °C in assay [3]; -0.05 °C in assay [4]; 10.5 °C in assay [5]; -3.12 °C in assay [6]. In addition, the ΔTm is 7.63 °C in assay [7] and 2.21 °C in assay [8].

As to `O=c1[nH][nH]c(=O)c2cc(OCc3ccccc3F)ccc12`, the ΔTm in assay [1] is 3.37 °C; in assay [2], -1.6 °C; in assay [3] it was 0.72 °C; in assay [4], -6.69 °C; in assay [5], 1.24 °C; in assay [6], -14.6 °C. Moreover, the results for the ΔTm in assay [7] and in assay [8] were -0.33 °C and 0 °C, respectively.

For the compound `O=C(NCCc1cc(C(=O)NO)no1)c1ccc(Cl)c(Cl)c1`, the ΔTm in assay [1] is 1.11 °C; in assay [2], -2.11 °C; in assay [3], 0.66 °C; in assay [4] it was 0.6 °C; in assay [5], -1.05 °C; in assay [6], 0.3 °C. Further, the ΔTm in assay [7] is -0.59 °C; in assay [8] it was -0.96 °C.

For the compound `CN(Cc1cc(Br)cc(Br)c1N)C1CCCCC1`, the ΔTm was -0.03 °C in assay [1]; -2.64 °C in assay [2]; -0.09 °C in assay [3]; -0.11 °C in assay [4]; -0.69 °C in assay [5]; -0.8 °C in assay [7]. For the same compound, the ΔTm in assay [8] stood at 0.31 °C.

Usually ΔTm stands for the change in melting temperature against a reference sample.
